Among the data in PubChem BioAssay (NCI) are growth values, retold here.

Each structure is given as a SMILES string. Compounds without any hit were thinned out: in the full panel of roughly 83,000, 20% have a hit.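 Cells were grown in 96-well plates and exposed to the test compound at a single concentration for 48 hours; results are reported as percent growth, with values below 10 considered active.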 Values without a mark were called inactive. The source made the active and inactive calls.

This experiment concerns HL-60(TB) leukemia. As to the kind of experiment: NCI-60 one-dose screen, 48 h (100 = growth as untreated, 0 = no growth, -100 = all killed). The settings on record: 10 µM unless noted.
With `CC(=O)NC(CCC(=O)c1ccccc1)C(=O)O` (stereo not given), the growth is 75.9%.

On to `O=C(CSc1ncc(-c2ccccc2)n1-c1ccccc1)Nc1ccc(-c2nc3ccccc3s2)cc1`, for which the growth was 100%.

`CCN(CC)Cc1cccc(C(=O)OC)c1`: the growth is 83.2%.

Regarding `O=C1/C(=C/c2ccc(F)cc2)CN(Cc2cn(CCNc3ccnc4cc(Cl)ccc34)nn2)C/C1=C\c1ccc(F)cc1`, the growth was -27.6% (active).

In the case of `CN(C)c1ccc(/C=C/C(=O)c2ccc(NC(N)=O)cc2)cc1`, the growth was 87.3%.

Regarding `CC(C)(C)C(=O)/C=C/c1ccc([N+](=O)[O-])cc1`, the growth is 75.2%.

Turning to `CCN(CCCCCCCCCCN1CC(=O)N(CCCCCCCCCCN(CC)Cc2ccccc2OC)CC1=O)Cc1ccccc1OC`, the growth is -67.9% (active).

As to `CCCCN(CCCC)C(=O)[C@H](CC)[C@@H]1CC[C@@H](C)[C@@H]([C@H](C)[C@@H](O)[C@@H](C)C(=O)[C@H](CC)C2O[C@]3(C=C[C@@H](O)[C@]4(CC[C@@](C)([C@H]5CC[C@](O)(CC)[C@H](C)O5)O4)O3)[C@H](C)C[C@@H]2C)O1` (stereo not given in full), the growth was -40.8% (active).

In the case of `O=C(NS(=O)(=O)c1ccc2ccccc2c1)n1cc(-c2ccncc2)c(-c2ccc(Cl)c(O)c2)n1`, the growth was 43.3%.

With `N#CC1c2ccccc2-c2ccccc2N1C(=O)c1ccccc1` (stereo not given), the growth is 21.6%.

With `N#Cc1c(-c2ccc(Cl)cc2)nc(NN=Cc2ccc[nH]2)nc1N1CCOCC1`, the growth is 2.28% (active).

For `Fc1ccc2c(c1)c(-c1nc(-c3c[nH]c4ncccc34)cs1)cn2CCCN1CCOCC1`, the growth was 21.9%.

Consider `C=C1C(=O)O[C@H]2[C@H]1CC/C(COC(=O)CSCSCC(=O)OC/C1=C/CC[C@@]3(C)O[C@H]3[C@H]3OC(=O)C(=C)[C@@H]3CC1)=C\CC[C@@]1(C)O[C@@H]21`, for which the growth is -53.9% (active).

Consider `CCCCC[C@H]1CC=C2C(=O)C(Cl)=C[C@@H]2CC=CCCCC(=O)O[C@@H](CCCCC)CC=C2C(=O)C(Cl)=C[C@@H]2CC=CCCCC(=O)O[C@@H](CCCCC)CC=C2C(=O)C(Cl)=C[C@@H]2CC=CCCCC(=O)O1`, for which the growth was 8.31% [8 µM] (active).

Take `COc1ccc(-c2cc(-c3nnc(SCC(=O)Nc4ccc(C(C)=O)cc4)o3)c3ccccc3n2)cc1`: the growth is 69%.

As to `O=C(CSCC(=O)N/N=C/c1ccccc1O)N/N=C\c1ccccc1O`, the growth was -32.8% (active).

Consider `Cc1nc2ccccc2c(/C=C/c2ccc(Cl)cc2)c1C(=O)/C=C/c1ccccc1`, for which the growth was 5.7% (active).

Regarding `CSc1ccc(N=C=C(c2ccccc2)c2ccccc2)cc1`, the growth is 79.8%.

Consider `O=S(=O)(Cc1ccccc1)c1ccccc1`, for which the growth is 96.5%.

In the case of `O=C1/C(=C/c2ccc([N+](=O)[O-])s2)Oc2cc(Cl)ccc21`, the growth was -11.7% (active).

In the case of `Cc1ccnc2c1ccc1c(C)ccnc12`, the growth is -5.64% (active).

`Cc1ccc2c(n1)C(=O)C(Oc1ccc(Br)cc1)=CC2=O`: the growth was 41.1%.

Turning to `CC1(C)NCCC[C@]2(C)[C@H]3CC=C4[C@@H]5C[C@@](C)(CO)CC[C@]5(C)CC[C@@]4(C)[C@]3(C)CC[C@@H]12`, the growth is 66.3%.

Turning to `COc1ccc(C/C(C)=C(/c2ccc(OCCN3CCCCCC3)cc2)c2ccc(OC(=O)NCc3ccccc3)cc2)cc1`, the growth is 45%.

For the compound `O=S(=O)(Nc1ccccn1)c1ccc(N=Nc2ccc(O)c3ncccc23)cc1`, the growth was -30.6% (active).

As to `C=C(C)[C@H]1CC/C(C)=C/CC[C@]2(C)O[C@H]2CC/C(C=O)=C\C1O` (stereo not given in full), the growth was 253%.

Regarding `CCCCNP1(NCCCC)=NP(NCCCC)(NCCCC)=NP(NCCCC)(NCCCC)=NP(NCCCC)(NCCCC)=N1`, the growth is -59.3% (active).

For `Cn1cnc2nc[nH]c2c1=S`, the growth is 108%.

Regarding `O=C(CSc1oc(-c2ccccc2)nc1S(=O)(=O)c1ccccc1)Nc1ccc(F)cc1`, the growth is 63.5%.

`CCN(CC)CCCN1C(=O)c2c(c(C)c3c(oc4ccc(OC)cc43)c2C)C1=O`: the growth is 97.6%.

As for `O=[N+]([O-])c1cc(Cl)cc(Cl)c1O`, the growth was 99.5%.

Consider `COc1ccc(C(=O)Nc2ccc3nc(N4CCCCC4)cc(C)c3c2)cc1OC`, for which the growth is 60.3%.

In the case of `FC(F)(F)c1ccc2c(c1)Sc1ccccc1N2`, the growth was 72.6%.

Consider `Nc1c(C(=O)Nc2ccccc2)sc2nc3c(cc12)CCC3`, for which the growth was 60.9%.

With `C=C1C[C@H](O)[C@H](Br)C(C)(C)[C@@]12CCC(C)=C(Cl)C2`, the growth is -8.6% (active).

`Cc1ccc(/C=C/C(=O)c2ccc(NC(=O)CSc3nc4c([nH]3)c(=O)n(C)c(=O)n4C)cc2)c(C)c1`: the growth was 94.5%.

Take `CC1(C)c2[nH]c3ccccc3c2C[C@]2(C)[C@H]3C(=O)C=C4[C@@H]5C[C@@](C)(C(N)=O)CC[C@]5(C)CC[C@@]4(C)[C@]3(C)CC[C@@H]12`: the growth was 59.9%.

For `NNC(=O)c1ccccc1N`, the growth is 122%.

As for `COC1=CC(c2ccc[nH]2)=N/C1=C\c1[nH]c(C)c(C)c1CCC(=O)OCc1ccccc1`, the growth was -39.1% (active).

As for `O=c1c(-c2nc3ccccc3[nH]2)cc2ccccc2n1Cc1cn(Cc2ccccc2Cl)nn1`, the growth is 67.4%.
